Assay [1] in a line: AP1 Signaling Pathway (AID 357; active = well fitted curve in either direction with a large enough effect, not every such curve was filed as active;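 also: ME-180 reporter cells stimulated with EGF at its EC50 level; % is scaled to controls: 0 for no effect and ±100 for the full control effect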). The settings on record: ME-180 AP-1-bla reporter, EGF-induced, beta-lactamase ratio, 5 h; at 7.69 µM (top of the series) unless noted. A digest of the protocol:
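A ratiometric CCF4 readout (405 nm excitation; 460 and 530 nm emission) quantified AP-1-driven beta-lactamase in ME-180 cells after 5 h with compound and EC50 EGF; AC50 values were derived for activators and inhibitors.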

For assay [2], the target named is Cytochrome P450 1A2 (Homo sapiens) (UniProt P05177). As to the kind of experiment: p450-cyp1a2 (AID 410; calls by dose curve; also: potency is read from the fitted curve at half-maximal effect). A digest of the protocol:
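Human CYP1A2 (20nM) demethylated Luciferin-ME at its Km (100uM) in 100mM KPO4. After 10 min compound preincubation, NADPH regeneration ran the reaction 60 min at room temperature. Luciferin was read by luminescence, normalized to 57 uM furafylline.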

Assay [3] is described as follows: Stat Signaling Pathway (AID 446; active = well fitted curve in either direction with a large enough effect, not every such curve was filed as active;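 also: ME-180 cervical cancer cells given 40 pM IL-6 alongside compound; SIE-controlled beta-lactamase reporter measured as 460/530 nm FRET emission ratio; % is scaled to controls: 0 for no effect and ±100 for the full control effect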). Conditions: ME-180 SIE beta-lactamase reporter, IL-6 stimulated, 5 h; at 7.69 µM (top of the series) unless noted. Summed up:
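Reporter line: ME-180 cervical carcinoma, SIE-beta-lactamase. Treatment: compound with 40 pM IL-6, 5 hrs, 37 C, in low-serum OPTI-MEM with 10 mM HEPES pH 7.3. Detection: 460/530 nm fluorescence.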

Assay [4] addresses Glucocorticoid receptor (Homo sapiens) (UniProt P04150). As to the kind of experiment: GR-GFP Redistribution (AID 450;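 active = compounds whose dose series gives a full or clear partial fitted curve of increased nuclear translocation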; also: potency is read from the fitted curve at half-maximal effect). The settings on record: U2OS GR-GFP nuclear translocation, laser cytometry, 2 h.
Assay [5] shares this target. As to the kind of experiment: GR-EFC Redistribution (AID 451; calls by dose curve; also: potency is read from the fitted curve at half-maximal effect). Conditions: CHO-K1 GR-EFC translocation, beta-gal luminescence, 2 h. Summed up:
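Translocation of GR-ED fusion to nuclear EA restores b-gal, read by luminescence after 1 h room-temperature detection. Engineered CHO-K1 biosensor cells, 1,000/well, exposed 2 h at 37 C to titrations up to 46 uM final.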

The target in assay [6] is Mitogen-activated protein kinase 10 (Mus musculus) (UniProt Q61831). As to the kind of experiment: JNK3 AlphaScreen Assay (AID 530; active = well fitted curve in either direction with a large enough effect, not every such curve was filed as active;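 also: kinase came from lysate of stimulated human HepG2 cells; signal reports phosphorylation of biotinylated GST-cJun 1-79 at Ser73 with 10 µM ATP; % is scaled to controls: 0 for no effect and ±100 for the full control effect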). A digest of the protocol: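 Room-temperature AlphaScreen kinase assay; pre-activated HepG2 lysate as JNK3 source, biotin-GST-cJun(1-79) substrate, 10 uM ATP, compound 15 min preincubation.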
(Alpha assays give light when donor and acceptor beads are brought close together.)

Assay [7] concerns the target Cytochrome P450 3A4 (Homo sapiens) (UniProt P08684). In words: qHTS Assay for Inhibitors and Substrates of Cytochrome P450 3A4 (AID 884). Also: nearly all actives have a fitted effect of over 50% in size. Also: potency is read from the fitted curve at half-maximal effect. Summed up: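 20 nM human CYP3A4 with 25 uM Luciferin-PPXE (at KM) in 200 mM KPO4, preincubated 10 min with compound; NADPH regeneration started a 60 min RT reaction. Luciferin detected by luminescence, normalized to 57 uM ketoconazole as full inhibition.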
(Quantitative high-throughput screening tests each substance at several concentrations.)

For assay [8] the target is unchanged. As to the kind of experiment: qHTS Assay for Activators of Cytochrome P450 3A4 (AID 885). Also: nearly all actives have a fitted effect of over 65% in size. Summed up:
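Signal was normalized against complete inhibition by 57 uM ketoconazole. The reaction used 20nM CYP3A4 with 25uM Luciferin-PPXE, 10-min compound preincubation and a 60-min NADPH-supported step at RT.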

Assay [9] concerns the target Cytochrome P450 2D6 (Homo sapiens) (UniProt P10635). As to the kind of experiment: qHTS Assay for Inhibitors and Substrates of Cytochrome P450 2D6 (AID 891). Also: potency is read from the fitted curve at half-maximal effect; nearly all actives have a fitted effect of over 60% in size. Summed up:
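Human CYP2D6 (5 nM) with 30 uM Luciferin-ME EGE (at Km) in 100 mM KPO4, compound preincubated 10 min, then NADPH regeneration system for 60 min at room temperature. Luciferin read by luminescence; normalized to 1.43 uM quinidine.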

In assay [10] the target is Cytochrome P450 2C19 (Homo sapiens) (UniProt P33261). In words: qHTS Assay for Inhibitors and Substrates of Cytochrome P450 2C19 (AID 899). Also: potency is read from the fitted curve at half-maximal effect; nearly all actives have a fitted effect of over 60% in size. Summed up: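 Luminescence readout of luciferin formed from 10uM Luciferin-H EGE (KM level) by 5 nM CYP2C19 in 50mM KPO4. 60 min NADPH-driven reaction at 37C after 10 min compound preincubation; data scaled to 57uM ketoconazole inhibition.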
Chain of Cytochrome P450 2C19 (Homo sapiens) (P33261 whole entry, looked up): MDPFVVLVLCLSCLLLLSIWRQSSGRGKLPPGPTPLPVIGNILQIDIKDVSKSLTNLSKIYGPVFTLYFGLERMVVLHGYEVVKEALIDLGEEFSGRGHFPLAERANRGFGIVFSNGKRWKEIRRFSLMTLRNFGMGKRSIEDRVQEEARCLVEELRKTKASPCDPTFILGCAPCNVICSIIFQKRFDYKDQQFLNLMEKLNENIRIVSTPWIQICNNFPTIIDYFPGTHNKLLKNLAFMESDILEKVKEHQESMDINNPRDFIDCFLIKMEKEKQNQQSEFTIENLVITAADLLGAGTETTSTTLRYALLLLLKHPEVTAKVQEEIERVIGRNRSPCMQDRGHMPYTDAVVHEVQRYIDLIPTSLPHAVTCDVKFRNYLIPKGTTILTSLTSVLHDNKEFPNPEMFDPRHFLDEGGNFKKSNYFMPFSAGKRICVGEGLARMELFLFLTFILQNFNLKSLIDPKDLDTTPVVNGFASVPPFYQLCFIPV

In assay [11] the target is Dual specificity protein kinase CLK4 (Homo sapiens) (UniProt Q9HAZ1). As to the kind of experiment: qHTS Assay for Inhibitors of CDC-like Kinase 4 (Kinase-Glo Assay) (AID 1770). Also: nearly all actives have a fitted effect of over 65% in size. Also: potency is read from the fitted curve at half-maximal effect. A digest of the protocol: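 Substrate mix (RS peptide 100 uM, ATP 1 uM) dispensed, compound pinned in, then Clk4 added to 25 nM final. Incubated 4.5 h at RT; Kinase-Glo reagent added, luminescence read after 5 min.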
Chain of Dual specificity protein kinase CLK4 (Homo sapiens) (Q9HAZ1 whole entry, looked up): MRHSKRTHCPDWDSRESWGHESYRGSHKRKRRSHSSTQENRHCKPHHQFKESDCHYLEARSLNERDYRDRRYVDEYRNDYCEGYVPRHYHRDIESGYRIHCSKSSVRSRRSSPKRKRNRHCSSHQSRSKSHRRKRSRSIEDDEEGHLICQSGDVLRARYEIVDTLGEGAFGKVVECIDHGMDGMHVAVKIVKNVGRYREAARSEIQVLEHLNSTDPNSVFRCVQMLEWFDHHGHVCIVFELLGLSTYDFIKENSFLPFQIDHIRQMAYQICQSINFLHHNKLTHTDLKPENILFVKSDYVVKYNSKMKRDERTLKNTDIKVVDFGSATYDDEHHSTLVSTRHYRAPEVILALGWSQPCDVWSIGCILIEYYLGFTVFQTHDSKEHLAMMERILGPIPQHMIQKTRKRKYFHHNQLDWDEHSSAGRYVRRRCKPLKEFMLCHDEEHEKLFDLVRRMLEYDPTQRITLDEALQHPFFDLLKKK

Assay [12] has the same target. As to the kind of experiment: qHTS Assay for Inhibitors of CDC-like Kinase 4 (ADP-Glo Assay) (AID 1771). Also: potency is read from the fitted curve at half-maximal effect; nearly all actives have a fitted effect of over 70% in size. A digest of the protocol:
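Clk4 (25 nM) was incubated 1 hr at room temperature with 100 uM RS repeat peptide and 1 uM ATP in buffer with 2 mM MgCl2, 0.5 mM EGTA, 2.5 mM DTT. ADP formed was quantified by ADP-Glo luminescence.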

The target of assay [13] is Ubiquitin carboxyl-terminal hydrolase 1 (Homo sapiens) (UniProt O94782). As to the kind of experiment: Inhibitors of USP1/UAF1: Pilot qHTS (AID 504865). Also: nearly all actives have a fitted effect of over 35% in size. Also: potency is read from the fitted curve at half-maximal effect. Summed up:
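In 50mM HEPES pH 7.8 containing 0.5mM EDTA, 1mM TCEP, 0.1 mg/ml BSA and 0.01% Tween-20, 1nM USP1/UAF1 is exposed to compound for 15 min, then Ub-Rho (150nM final) is added and fluorescence is read over time.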

Assay [14] is described as follows: Primary qHTS for small molecule stabilizers of the endoplasmic reticulum resident proteome: Secreted ER Calcium Modulated Protein (SERCaMP) assay (AID 1508630). Also: % is scaled to controls: 0 for no effect and ±100 for the full control effect. Summed up:
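GLuc-SERCaMP-expressing SH-SY5Y cells, pretreated 16 h with compound, are challenged with thapsigargin to empty ER calcium stores; after 4 h, coelenterazine is added directly to the medium and luminescence is imaged.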

The target in assay [15] is Lysosomal acid glucosylceramidase (Homo sapiens) (UniProt P04062). As to the kind of experiment: Glucocerebrosidase-p2 (AID 348; in the data active = potency below about 10 µM; also: potency is read from the fitted curve at half-maximal effect). Conditions: purified GBA, blue fluorogenic substrate, 40 min. Summed up:
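Compounds titrated from 0.6 nM upwards against 0.2 nM enzyme in pH 5.9 citric acid/KH2PO4, taurocholate, tween-20; blue fluorogenic substrate 80 uM, 40 min room temperature, stopped and read Ex 365/Em 440 for AC50.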

The target of assay [16] is Dual specificity protein kinase CLK4 (Homo sapiens) (UniProt Q9HAZ1). As to the kind of experiment: qHTS Assay for Inhibitors of CDC-like Kinase 4 (ADP-FP Assay) (AID 1795).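 Also: recombinant human CLK4 phosphorylating RS repeat peptide at 1 µM ATP; % is scaled to controls: 0 for no effect and ±100 for the full control effect; nearly all actives have a fitted effect of over 60% in size.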 A digest of the protocol: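 Clk4 6.25 nM; RS peptide 100 uM; ATP 1 uM; 25 mM Tris pH 7.5, 10 mM MgCl2; 1 h reaction. ADP detected via antibody/orange tracer FP displacement; TG003 positive control.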

Assay [17] is described as follows: NFAT Signaling Pathway (AID 444; active = well fitted curve in either direction with a large enough effect, not every such curve was filed as active). The settings on record: Jurkat NFAT-bla M1, carbachol, beta-lactamase ratio, 5 h; at 7.69 µM (top of the series) unless noted. A digest of the protocol:
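Read-out: CCF4 FRET ratio (460 nm/530 nm) after 1 h RT dye loading, used for %activity and AC50 from titration series. Cells: Jurkat NFAT-β-lactamase/M1 line, treated with compound plus 1 uM carbachol for 5 h, 37 °C.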

In assay [18] the target is 3',5'-cyclic-AMP phosphodiesterase 4B (Homo sapiens) (UniProt Q07343). In words: qHTS Assay for Inhibitors of PDE-IV (AID 607; active = well fitted activation curve with a large enough effect in the main read-out, with a control signal flat, not every such curve was filed as active; also: % of control where 0% means no effect). A digest of the protocol: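 Cell-based read-out of cAMP via a modified cyclic nucleotide-gated channel and membrane potential dye (535/590 nm) in HEK293 cells expressing PDE4 endogenously. Compounds tested up to 22.9 uM final; 100 uM RO 20-1724 reference.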
Chain of 3',5'-cyclic-AMP phosphodiesterase 4B (Homo sapiens) (Q07343 whole entry, looked up): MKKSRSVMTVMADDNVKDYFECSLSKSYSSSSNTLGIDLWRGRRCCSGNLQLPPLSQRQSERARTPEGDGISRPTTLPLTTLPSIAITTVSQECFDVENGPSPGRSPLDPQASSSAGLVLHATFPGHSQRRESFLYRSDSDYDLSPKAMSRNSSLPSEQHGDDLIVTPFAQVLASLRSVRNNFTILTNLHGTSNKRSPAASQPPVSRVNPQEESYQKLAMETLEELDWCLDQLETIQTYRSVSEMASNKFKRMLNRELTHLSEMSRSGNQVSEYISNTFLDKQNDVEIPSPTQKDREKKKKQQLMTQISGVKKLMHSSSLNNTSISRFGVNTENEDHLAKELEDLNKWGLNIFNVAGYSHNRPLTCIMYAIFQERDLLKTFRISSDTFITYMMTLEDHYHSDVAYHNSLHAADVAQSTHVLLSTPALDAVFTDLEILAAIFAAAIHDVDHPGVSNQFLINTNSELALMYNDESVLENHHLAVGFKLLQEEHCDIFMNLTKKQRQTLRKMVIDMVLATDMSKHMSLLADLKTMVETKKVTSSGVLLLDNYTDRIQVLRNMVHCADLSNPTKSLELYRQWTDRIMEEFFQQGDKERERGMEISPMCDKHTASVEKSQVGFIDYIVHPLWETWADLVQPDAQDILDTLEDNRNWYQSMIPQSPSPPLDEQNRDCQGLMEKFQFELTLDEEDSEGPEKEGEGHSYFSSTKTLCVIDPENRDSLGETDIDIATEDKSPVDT

Assay [19] is described as follows: qHTS Assay for Identification of Small Molecule Agonists for Hypoxia Response Element Signaling Pathway (AID 914; active = well fitted activation curve with a large enough effect in the signal ratio, with a control signal flat, not every such curve was filed as active; the % refers to the signal ratio; also: potency is read from the fitted curve at half-maximal effect). The settings on record: ME-180 (cervical carcinoma) HRE-bla reporter, beta-lactamase ratio, CoCl2, 17 h; activation: stronger effect = higher value. A digest of the protocol:
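Reporter activity (beta-lactamase, CCF4 460nm/530nm ratio) in HRE-bla ME-180 cells is recorded after 17 h compound exposure with EC50 CoCl2 at 37 degrees Celsius. AC50 values come from titration data.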

The values below come from PubChem BioAssay (NCATS).

Unmarked numbers belong to inactive results. Results filed as inconclusive are left out. Activity calls are given as the source filed them. Unless noted, calls follow the shape of the dose curve; as a rule, active = well fitted curve in the direction sought with a large enough effect; inconclusive = small, poorly fitted or top-dose-only effect, or another doubt; inactive = no such curve, though single readings can be large; an effect the other way counts as inactive or inconclusive. Some results are limits rather than exact numbers.

Chain of Cytochrome P450 3A4 (Homo sapiens) (P08684 whole entry, looked up): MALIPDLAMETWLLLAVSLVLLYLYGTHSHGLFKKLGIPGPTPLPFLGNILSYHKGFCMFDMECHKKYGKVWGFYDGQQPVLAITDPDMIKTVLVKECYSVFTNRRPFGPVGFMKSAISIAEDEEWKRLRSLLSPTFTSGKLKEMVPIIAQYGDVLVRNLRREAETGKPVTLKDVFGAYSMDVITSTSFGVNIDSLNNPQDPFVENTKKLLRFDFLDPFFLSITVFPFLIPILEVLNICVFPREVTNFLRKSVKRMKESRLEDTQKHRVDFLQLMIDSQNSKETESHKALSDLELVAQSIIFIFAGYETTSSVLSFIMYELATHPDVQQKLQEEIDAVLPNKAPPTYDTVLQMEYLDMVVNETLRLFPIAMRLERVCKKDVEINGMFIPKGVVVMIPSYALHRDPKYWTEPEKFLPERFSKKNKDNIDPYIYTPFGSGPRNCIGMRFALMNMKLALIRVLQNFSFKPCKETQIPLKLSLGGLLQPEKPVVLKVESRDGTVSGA
Chain of Glucocorticoid receptor (Homo sapiens) (P04150 whole entry, looked up): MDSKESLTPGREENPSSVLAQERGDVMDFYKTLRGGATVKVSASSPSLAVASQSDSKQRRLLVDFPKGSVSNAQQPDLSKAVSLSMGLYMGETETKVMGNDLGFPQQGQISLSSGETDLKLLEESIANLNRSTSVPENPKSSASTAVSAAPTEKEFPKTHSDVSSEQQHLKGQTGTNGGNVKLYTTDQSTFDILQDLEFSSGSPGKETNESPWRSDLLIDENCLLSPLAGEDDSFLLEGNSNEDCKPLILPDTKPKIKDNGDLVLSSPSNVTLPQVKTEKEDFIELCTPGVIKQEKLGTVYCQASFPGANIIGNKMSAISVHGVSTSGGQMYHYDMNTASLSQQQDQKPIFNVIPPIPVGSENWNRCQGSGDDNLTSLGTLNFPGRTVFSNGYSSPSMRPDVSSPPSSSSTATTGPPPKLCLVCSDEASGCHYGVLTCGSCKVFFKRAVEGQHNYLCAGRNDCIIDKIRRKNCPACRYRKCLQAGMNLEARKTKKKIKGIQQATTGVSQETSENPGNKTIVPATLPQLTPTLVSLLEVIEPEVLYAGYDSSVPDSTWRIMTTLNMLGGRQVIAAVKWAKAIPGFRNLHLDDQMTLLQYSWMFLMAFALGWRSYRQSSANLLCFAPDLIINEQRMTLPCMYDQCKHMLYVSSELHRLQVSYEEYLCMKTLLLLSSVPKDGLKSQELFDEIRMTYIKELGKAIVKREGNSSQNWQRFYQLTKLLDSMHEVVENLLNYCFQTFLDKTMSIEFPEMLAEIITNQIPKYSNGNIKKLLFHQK
Chain of Ubiquitin carboxyl-terminal hydrolase 1 (Homo sapiens) (O94782 whole entry, looked up): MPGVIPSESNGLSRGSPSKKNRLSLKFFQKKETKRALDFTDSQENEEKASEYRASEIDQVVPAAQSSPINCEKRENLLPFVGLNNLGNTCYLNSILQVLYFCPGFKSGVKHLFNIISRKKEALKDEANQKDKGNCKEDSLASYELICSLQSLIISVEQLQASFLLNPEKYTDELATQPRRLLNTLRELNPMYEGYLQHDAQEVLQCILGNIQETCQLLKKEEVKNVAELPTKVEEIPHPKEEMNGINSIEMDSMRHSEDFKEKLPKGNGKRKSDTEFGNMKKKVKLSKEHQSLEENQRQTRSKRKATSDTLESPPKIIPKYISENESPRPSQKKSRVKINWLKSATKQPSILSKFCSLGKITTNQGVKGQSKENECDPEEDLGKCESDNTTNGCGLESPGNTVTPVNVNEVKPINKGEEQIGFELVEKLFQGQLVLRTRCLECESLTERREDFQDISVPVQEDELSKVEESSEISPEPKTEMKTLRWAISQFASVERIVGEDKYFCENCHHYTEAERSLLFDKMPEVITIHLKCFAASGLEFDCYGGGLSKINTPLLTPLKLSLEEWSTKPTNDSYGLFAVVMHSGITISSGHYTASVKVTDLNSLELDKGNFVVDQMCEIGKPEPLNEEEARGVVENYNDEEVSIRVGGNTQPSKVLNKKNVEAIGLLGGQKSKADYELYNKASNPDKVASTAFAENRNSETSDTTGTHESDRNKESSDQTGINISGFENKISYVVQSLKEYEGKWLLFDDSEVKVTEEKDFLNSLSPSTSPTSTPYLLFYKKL
Chain of Lysosomal acid glucosylceramidase (Homo sapiens) (P04062 whole entry, looked up): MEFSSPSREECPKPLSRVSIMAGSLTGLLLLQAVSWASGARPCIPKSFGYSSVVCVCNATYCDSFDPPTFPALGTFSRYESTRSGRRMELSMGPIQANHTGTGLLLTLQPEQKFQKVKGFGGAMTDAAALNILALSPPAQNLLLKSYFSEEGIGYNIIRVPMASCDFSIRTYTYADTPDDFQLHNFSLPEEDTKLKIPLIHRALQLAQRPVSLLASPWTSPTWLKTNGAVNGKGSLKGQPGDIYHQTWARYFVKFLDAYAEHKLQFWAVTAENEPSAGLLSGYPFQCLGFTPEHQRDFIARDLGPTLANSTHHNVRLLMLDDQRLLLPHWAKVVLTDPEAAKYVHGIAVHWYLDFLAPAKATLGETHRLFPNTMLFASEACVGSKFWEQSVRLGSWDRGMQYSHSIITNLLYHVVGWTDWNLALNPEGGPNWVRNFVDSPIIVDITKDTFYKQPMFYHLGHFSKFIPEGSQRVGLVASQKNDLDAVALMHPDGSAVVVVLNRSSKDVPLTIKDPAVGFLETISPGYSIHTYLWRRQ
Chain of Cytochrome P450 1A2 (Homo sapiens) (P05177 whole entry, looked up): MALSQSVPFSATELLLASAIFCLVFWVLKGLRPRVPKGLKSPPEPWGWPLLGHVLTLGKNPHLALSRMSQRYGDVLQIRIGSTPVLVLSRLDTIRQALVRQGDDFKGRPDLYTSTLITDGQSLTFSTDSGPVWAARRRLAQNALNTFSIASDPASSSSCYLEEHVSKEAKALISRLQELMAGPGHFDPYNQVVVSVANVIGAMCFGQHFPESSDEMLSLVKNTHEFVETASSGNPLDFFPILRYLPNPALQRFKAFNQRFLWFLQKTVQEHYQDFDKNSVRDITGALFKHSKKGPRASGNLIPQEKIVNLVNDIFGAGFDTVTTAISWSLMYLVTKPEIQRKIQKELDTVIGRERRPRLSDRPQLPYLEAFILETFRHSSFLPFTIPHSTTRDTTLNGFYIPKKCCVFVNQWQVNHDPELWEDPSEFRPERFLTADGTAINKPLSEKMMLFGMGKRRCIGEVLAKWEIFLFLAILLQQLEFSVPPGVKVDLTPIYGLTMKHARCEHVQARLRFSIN

Regarding `COc1ccc2[nH]cc(CCNc3nc(-c4cccnc4)nc4ccccc34)c2c1`, the activity change, negative = inhibition in [1] was -14.3%. The Potency was 0.501 µM (active) in assay [2]; greater than 46 µM in [4]; greater than 46 µM in [5]; 1.58 µM (active) in [7]; 6.31 µM (active) in [9]; 0.501 µM (active) in assay [10]. Moreover, the Potency is 11.2 µM (active) in assay [11] and 7.94 µM (active) in assay [12]. For the same compound, in assay [3], the activity, negative = inhibition was -15.6%. Further, the Potency result in assay [6], in assay [8] and in [13] was “inactive” throughout. In addition, the outcome in [14] was inactive.

For `Cc1noc(C)c1-c1nc(NCc2cccs2)c2ccccc2n1`, the Potency in assay [15] is greater than 2.29 µM; in [2], 0.2 µM (active); in assay [4], greater than 46 µM; in assay [5], greater than 46 µM; in assay [7], 6.31 µM (active); in assay [13], 10 µM (active). Moreover, the activity change, negative = inhibition in [1] is 3.98%. Further, the activity, negative = inhibition in assay [3] was -8.06%. The Potency entry in assay [6], in assay [8], in [11] and in assay [16] was “inactive” each time. Further, the outcome in assay [14] was inactive.

Take `COc1ccc2[nH]cc(CCNc3ccnc(-c4ccccc4C(F)(F)F)n3)c2c1`: the Potency is greater than 11.4 µM in assay [15]; 3.98 µM (active) in [2]; greater than 46 µM in [4]; greater than 46 µM in assay [5]; 2 µM (active) in assay [7]. Further, the values for the activity change, negative = inhibition in [1] and in [17] were -10.2% and -1.93%, respectively. Further, the activity, negative = inhibition in [3] is -14.8%. Also, the Potency result in assay [6], in assay [18], in [8], in [11] and in assay [16] was “inactive” each time. Besides, in [14], the result was inactive.

In the case of `Cc1cnc(CNc2ncncc2-c2ccccc2C)cn1`, the Potency in assay [15] was greater than 11.4 µM; in [2], 25.1 µM (active); in assay [4] it was greater than 46 µM; in [5], greater than 46 µM; in assay [10], 7.94 µM (active). The activity change, negative = inhibition was 3.21% in assay [1] and -3.77% in [17]. Also, the activity, negative = inhibition in [3] is -10.5%. Besides, the Potency entry in assay [6], in assay [18], in assay [8], in assay [11], in [16] and in assay [13] was “inactive” in each case. In assay [14], the result was inactive.

Take `CN1CCN(c2ncc3ncc(=O)n(CCc4ccccc4)c3n2)CC1`: the Potency was greater than 11.4 µM in [15]; 3.98 µM (active) in [2]; greater than 9.22 µM in [4]; greater than 46 µM in assay [5]; 6.31 µM (active) in [10]; 25.1 µM (active) in [11]. The activity change, negative = inhibition in [1] is -5.68%; in assay [17], -2.1%. In addition, in assay [3], the activity, negative = inhibition is 9.6%. Besides, the Potency result in assay [6], in [18], in [8], in [16] and in assay [13] was “inactive” throughout. In assay [14], the outcome was inactive.

In the case of `CN(C)c1ncc2nc(-c3ccc(Cl)cc3)c(=O)n(Cc3ccc(F)cc3)c2n1`, the Potency in assay [15] was greater than 11.4 µM; in assay [2] it was 5.01 µM (active); in assay [4], greater than 9.22 µM; in assay [5], greater than 46 µM; in assay [19], 1.26 µM (active). Further, the activity change, negative = inhibition in assay [1] was 115% [activator] (active); in [17], 137% [activator] (active). In addition, the Potency entry in assay [6], in assay [18], in [7], in assay [11] and in [16] was “inactive” each time. Besides, the outcome in assay [14] was inactive.
